# Data from PubChem BioAssay (NCATS).
# Inconclusive results are not listed. Activity calls are given as the source filed them. Unless noted, calls follow the shape of the dose curve; as a rule, active = well fitted curve in the direction sought with a large enough effect; inconclusive = small, poorly fitted or top-dose-only effect, or another doubt; inactive = no such curve, though single readings can be large; an effect the other way counts as inactive or inconclusive.
# How the values were obtained:
# [1] = target: Ubiquitin carboxyl-terminal hydrolase 1 (Homo sapiens) (UniProt O94782); experiment: Inhibitors of USP1/UAF1: Pilot qHTS (AID 504865); also: potency is read from the fitted curve at half-maximal effect; nearly all actives have a fitted effect of over 35% in size
# Method in brief: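 USP1/UAF1 complex at 1 nM preincubated 15 min at room temperature with compound, then Ub-Rho substrate added at 150 nM final. Fluorescence (480/540 nm) read kinetically in 50 mM HEPES pH 7.8, 0.5 mM EDTA, 1 mM TCEP, 0.1 mg/ml BSA, 0.01% Tween-20.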
# [2] = target: Luciferin 4-monooxygenase (Photinus pyralis) (UniProt P08659); experiment: Biochemical firefly luciferase enzyme assay for NPC (AID 624030);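 also: purified P. pyralis luciferase at 10 nM with luciferin and ATP substrate; nearly all actives have a fitted effect of over 70% in size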
# Method in brief: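 Purified P. pyralis luciferase at 10 nM in 50 mM Tris Acetate (final), luminescence read within 5 minutes of enzyme addition to compounds. Activity normalised to PTC124 versus DMSO; concentration-response curves classed by r2, magnitude and activity.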
# [3] = S16 Schwann cell viability assay (CellTiter-Glo assay) (AID 624031); also: potency is read from the fitted curve at half-maximal effect; nearly all actives have a fitted effect of over 70% in size
# Method in brief: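 Counter-screen for cytotoxicity: parental S16 rat Schwann cells lacking the PMP22 reporters, treated 24 h with compound, viability from cellular ATP by CellTiter-Glo luminescence, normalized to DMSO (0%) and no-cell wells.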
# [4] = S16 Schwann cell PMP22 intronic element firefly luciferase assay (AID 624032); also: potency is read from the fitted curve at half-maximal effect; nearly all actives have a fitted effect of over 30% in size
# Method in brief: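 Rat S16 Schwann cells stably carrying firefly luciferase driven by a PMP22 intronic element, in 10% FBS, treated 24 h at 37 C. ONE-Glo luminescence normalized to PTC124 control and DMSO (0%); curves classed by r2, magnitude and activity.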
# [5] = S16 Schwann cell PMP22 intronic element beta-lactamase assay (AID 624044; calls by dose curve; also: potency is read from the fitted curve at half-maximal effect; nearly all actives have a fitted effect of over 15% in size)
# Method in brief: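 Beta-lactamase reporter under a PMP22 intronic regulatory element in stable S16 rat Schwann cells; 24 h compound exposure. 460 nm blue signal normalized between DMSO (0%) and potassium clavulanate, with 535 nm FRET tracking viability; curves classed by r2 and response.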
# [6] = qHTS Assay for Identifying Gametocytocidal Compounds (AID 743244); also: potency is read from the fitted curve at half-maximal effect; settings: P. falciparum 3D7 stage III-V gametocytes, alamarBlue, 72 h; max response: active compounds read low
# Method in brief: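 Using 20,000 stage III–V 3D7 gametocytes per well, compounds were incubated 72 h under 37 °C/5% CO2. Viability was then assessed by 24 h alamarBlue reduction, measured fluorometrically at 525/598 nm.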
# [7] = tested on: 3D7; experiment: qHTS profiling for inhibitors of Plasmodium falciparum proliferation (AID 504749); also: potency is read from the fitted curve at half-maximal effect; nearly all actives have a fitted effect of over 60% in size; settings: P. falciparum in erythrocytes, SYBR Green DNA, 72 h; series mostly up to 28.7 µM
# Method in brief: (§1)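 Each compound contacts P. falciparum-infected red blood cells for 72 h at 37 C; lysis buffer (Tris, EDTA, saponin, Triton X, SYBR Green I) is added and fluorescence measured next morning; values normalized to controls.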
# [8] = tested on: 7G8; experiment: as above; settings: P. falciparum in erythrocytes, SYBR Green DNA, 72 h; series mostly up to 28.7 µM
# Method in brief: as §1
# [9] = tested on: AA1029; experiment: as above; settings: P. falciparum in erythrocytes, SYBR Green DNA, 72 h; series mostly up to 28.7 µM
# Method in brief: as §1
# [10] = tested on: AS120; experiment: as above; settings: P. falciparum in erythrocytes, SYBR Green DNA, 72 h; series mostly up to 28.7 µM
# Method in brief: as §1
# [11] = tested on: ATS189; experiment: as above; settings: P. falciparum in erythrocytes, SYBR Green DNA, 72 h; series mostly up to 28.7 µM
# Method in brief: as §1
# [12] = tested on: ATS95; experiment: as above; settings: P. falciparum in erythrocytes, SYBR Green DNA, 72 h; series mostly up to 28.7 µM
# Method in brief: as §1
# [13] = tested on: C2A; experiment: as above; settings: P. falciparum in erythrocytes, SYBR Green DNA, 72 h; series mostly up to 28.7 µM
# Method in brief: as §1
# [14] = tested on: CP185; experiment: as above; settings: P. falciparum in erythrocytes, SYBR Green DNA, 72 h; series mostly up to 28.7 µM
# Method in brief: as §1
# [15] = tested on: CP191; experiment: as above; settings: P. falciparum in erythrocytes, SYBR Green DNA, 72 h; series mostly up to 28.7 µM
# Method in brief: as §1
# [16] = tested on: CP192; experiment: as above; settings: P. falciparum in erythrocytes, SYBR Green DNA, 72 h; series mostly up to 28.7 µM
# Method in brief: as §1
# [17] = tested on: CP194; experiment: as above; settings: P. falciparum in erythrocytes, SYBR Green DNA, 72 h; series mostly up to 28.7 µM
# Method in brief: as §1
# [18] = tested on: CP201; experiment: as above; settings: P. falciparum in erythrocytes, SYBR Green DNA, 72 h; series mostly up to 28.7 µM
# Method in brief: as §1
# [19] = tested on: CP203; experiment: as above; settings: P. falciparum in erythrocytes, SYBR Green DNA, 72 h; series mostly up to 28.7 µM
# Method in brief: as §1
# [20] = tested on: CP211; experiment: as above; settings: P. falciparum in erythrocytes, SYBR Green DNA, 72 h; series mostly up to 28.7 µM
# Method in brief: as §1
# [21] = tested on: CP215; experiment: as above; settings: P. falciparum in erythrocytes, SYBR Green DNA, 72 h; series mostly up to 28.7 µM
# Method in brief: as §1
# [22] = tested on: CP217; experiment: as above; settings: P. falciparum in erythrocytes, SYBR Green DNA, 72 h; series mostly up to 28.7 µM
# Method in brief: as §1
# [23] = tested on: CP237; experiment: as above; settings: P. falciparum in erythrocytes, SYBR Green DNA, 72 h; series mostly up to 28.7 µM
# Method in brief: as §1
# [24] = tested on: CP238; experiment: as above; settings: P. falciparum in erythrocytes, SYBR Green DNA, 72 h; series mostly up to 28.7 µM
# Method in brief: as §1
# [25] = tested on: CP247; experiment: as above; settings: P. falciparum in erythrocytes, SYBR Green DNA, 72 h; series mostly up to 28.7 µM
# Method in brief: as §1
# [26] = tested on: CP250; experiment: as above; settings: P. falciparum in erythrocytes, SYBR Green DNA, 72 h; series mostly up to 28.7 µM
# Method in brief: as §1
# [27] = tested on: CP252; experiment: as above; settings: P. falciparum in erythrocytes, SYBR Green DNA, 72 h; series mostly up to 28.7 µM
# Method in brief: as §1
# [28] = tested on: CP256; experiment: as above; settings: P. falciparum in erythrocytes, SYBR Green DNA, 72 h; series mostly up to 28.7 µM
# Method in brief: as §1
# [29] = tested on: CP260; experiment: as above; settings: P. falciparum in erythrocytes, SYBR Green DNA, 72 h; series mostly up to 28.7 µM
# Method in brief: as §1
# [30] = tested on: CP262; experiment: as above; settings: P. falciparum in erythrocytes, SYBR Green DNA, 72 h; series mostly up to 28.7 µM
# Method in brief: as §1
# [31] = tested on: CP265; experiment: as above; settings: P. falciparum in erythrocytes, SYBR Green DNA, 72 h; series mostly up to 28.7 µM
# Method in brief: as §1
# [32] = tested on: CP266; experiment: as above; settings: P. falciparum in erythrocytes, SYBR Green DNA, 72 h; series mostly up to 28.7 µM
# Method in brief: as §1
# [33] = tested on: CP268; experiment: as above; settings: P. falciparum in erythrocytes, SYBR Green DNA, 72 h; series mostly up to 28.7 µM
# Method in brief: as §1
# Ubiquitin carboxyl-terminal hydrolase 1 (Homo sapiens), sequence (O94782 whole entry, looked up): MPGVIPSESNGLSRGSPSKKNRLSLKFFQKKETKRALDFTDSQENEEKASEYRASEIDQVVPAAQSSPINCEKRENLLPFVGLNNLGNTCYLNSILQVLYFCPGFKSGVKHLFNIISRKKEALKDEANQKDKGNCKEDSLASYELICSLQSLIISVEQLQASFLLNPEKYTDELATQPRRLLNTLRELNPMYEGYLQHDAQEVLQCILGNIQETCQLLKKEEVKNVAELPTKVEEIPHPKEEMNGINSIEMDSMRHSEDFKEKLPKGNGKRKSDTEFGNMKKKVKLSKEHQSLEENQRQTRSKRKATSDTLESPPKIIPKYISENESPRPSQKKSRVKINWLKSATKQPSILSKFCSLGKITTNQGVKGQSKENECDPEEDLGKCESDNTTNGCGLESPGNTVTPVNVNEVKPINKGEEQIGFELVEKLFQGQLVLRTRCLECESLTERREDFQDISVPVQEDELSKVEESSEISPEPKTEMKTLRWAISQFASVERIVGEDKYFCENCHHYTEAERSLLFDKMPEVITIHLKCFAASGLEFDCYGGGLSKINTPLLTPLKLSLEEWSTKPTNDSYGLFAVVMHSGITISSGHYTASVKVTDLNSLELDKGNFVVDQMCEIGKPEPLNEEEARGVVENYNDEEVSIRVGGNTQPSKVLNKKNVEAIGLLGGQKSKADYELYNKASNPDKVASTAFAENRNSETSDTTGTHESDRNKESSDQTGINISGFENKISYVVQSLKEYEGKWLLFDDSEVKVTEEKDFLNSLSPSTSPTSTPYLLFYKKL
# Luciferin 4-monooxygenase (Photinus pyralis), sequence (P08659 whole entry, looked up): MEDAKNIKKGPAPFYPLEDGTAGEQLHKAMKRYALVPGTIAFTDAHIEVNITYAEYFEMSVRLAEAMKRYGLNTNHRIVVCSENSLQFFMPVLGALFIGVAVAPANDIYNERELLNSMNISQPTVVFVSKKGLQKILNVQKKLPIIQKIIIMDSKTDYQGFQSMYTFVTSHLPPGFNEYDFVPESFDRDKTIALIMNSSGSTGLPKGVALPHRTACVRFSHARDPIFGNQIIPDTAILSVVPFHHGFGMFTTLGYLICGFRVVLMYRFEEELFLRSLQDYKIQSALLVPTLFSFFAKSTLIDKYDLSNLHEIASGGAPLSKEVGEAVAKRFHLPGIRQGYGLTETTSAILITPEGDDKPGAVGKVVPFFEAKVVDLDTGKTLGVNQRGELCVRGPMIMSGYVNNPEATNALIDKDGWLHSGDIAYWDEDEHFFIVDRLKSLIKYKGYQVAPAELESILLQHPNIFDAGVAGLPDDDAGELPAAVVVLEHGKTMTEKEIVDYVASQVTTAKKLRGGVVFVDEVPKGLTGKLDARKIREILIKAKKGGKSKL
compound,measurement,setting,value
CCCCCCCCCC[N+](C)(C)CCCCCCCCCC,Potency,[1],31.6 µM (active)
same,Potency,[2],inactive
same,Potency,[3],18.1 µM (active)
same,Potency,[4],16.1 µM (active)
same,Potency,[5],25.1 µM (active)
same,Potency,[6],7.94 µM (active)
same,Potency,[7],2 µM (active)
same,Potency,[8],2 µM (active)
same,Potency,[9],7.08 µM (active)
same,Potency,[10],6.31 µM (active)
same,Potency,[11],7.08 µM (active)
same,Potency,[12],6.31 µM (active)
same,Potency,[13],4.47 µM (active)
same,Potency,[14],4.47 µM (active)
same,Potency,[15],3.98 µM (active)
same,Potency,[16],4.78 µM (active)
same,Potency,[17],6.75 µM (active)
same,Potency,[18],9.53 µM (active)
same,Potency,[19],6.75 µM (active)
same,Potency,[20],9.53 µM (active)
same,Potency,[21],8.49 µM (active)
same,Potency,[22],4.47 µM (active)
same,Potency,[23],7.08 µM (active)
same,Potency,[24],5.62 µM (active)
same,Potency,[25],4.47 µM (active)
same,Potency,[26],4.47 µM (active)
same,Potency,[27],7.08 µM (active)
same,Potency,[28],4.47 µM (active)
same,Potency,[29],3.98 µM (active)
same,Potency,[30],5.36 µM (active)
same,Potency,[31],5.01 µM (active)
same,Potency,[32],6.75 µM (active)
same,Potency,[33],6.01 µM (active)
